Assay outcomes from PubChem.
HT1080 IDH1KD tx – toxicity to HT-1080 IDH1 knockdown cells (counter line); Potency, µM (titrated, usually from 46.1 µM), for inactives: at the highest dose activity, negative = toxicity, usual class: cytotoxic; AID 686971; HT-1080 IDH1 knockdown viability, ATP luminescence, 48 h; 360,000 compounds, 2% hits;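 further: 0% = DMSO wells and -100% = cell-free medium wells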
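Viability of IDH1-knockdown HT-1080 fibrosarcoma cells was assessed by CellTiter-Glo after 48 h at 37 °C with titrated compound; concentration-effect curves were classified by fit quality and response size.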
KB-3-1 cytotox – kills parental KB-3-1 adenocarcinoma cells | KB-3-1 viability, CellTiter-Glo ATP luminescence, 72 h | Potency, µM (highest dose often 46.1 µM), hits mostly cytotoxic | 400,000 compounds, 1.4% hits | AID 1347075; further: on the % scale 0 is the no-effect control and ±100 the full control effect; nearly all actives have a fitted effect of over 60% in size
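Parental KB-3-1 viability, qHTS format: 72 h compound exposure, 37 °C; CellTiter-Glo; media-only wells and DMSO plates as controls; concentration-effect fits on corrected data.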
KB-V1 cytotox – kills drug-selected multidrug resistant KB-V1 cells | Potency, µM (series often up to 46.1 µM), usual class: cytotoxic | AID 1347076 | 400,000 compounds, 3.4% hits | KB-V1 MDR cells viability, CellTiter-Glo, 72 h; further: on the % scale 0 is the no-effect control and ±100 the full control effect; nearly all actives have a fitted effect of over 60% in size
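Luminescent ATP read-out (CellTiter-Glo, 10 min) measures survival of drug-selected KB-V1 MDR cells after 72 h, 37 degrees C compound exposure. Medium: phenol-red-free DMEM, 10% FBS. Values from fitted concentration-response curves.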
HT1080-NT tox – kills 2HG-producing HT-1080-NT fibrosarcoma cells | HT-1080-NT fibrosarcoma viability, CellTiter-Glo ATP luminescence, 48 h | Potency, µM (highest dose often 46.1 µM), for inactives: at the highest dose activity, negative = less viability, usual class: cytotoxic | 360,000 compounds, 1.6% hits | AID 686970;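 further: NT is the 2HG producing partner of a matched IDH1 knockdown line; 0% = DMSO-treated cells and -100% = media-only wells without cells; nearly all actives have a fitted effect of over 55% in size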
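750 cells/well, RPMI + 5% FBS; 2 h settle, compound pin-transfer, 48 h at 37 degrees C. CellTiter-Glo 10 min RT, luminescence. Normalized to DMSO and media-only wells.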
SW480 rerep – inducers of DNA re-replication in SW480 colon cancer cells; SW480 DNA re-replication, Hoechst DNA content imaging, 48 h; Potency, µM (titrated, usually from 46.1 µM), for inactives: top-dose re-replication activation, usual class: activators; 340,000 compounds, 1.8% hits; AID 624297; further: % of control where 0% means no effect; nearly all actives have a fitted effect of over 55% in size
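DNA re-replication was detected as more nuclei of elevated Hoechst intensity after 48 hr exposure to compound (23 nL pinned per well of 250 cells).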
MCF10A rerep – DNA re-replication induction in MCF 10a cells. MCF 10A DNA re-replication, Hoechst nuclear intensity, 48 h. Potency, µM (doses to about 46.1 µM), without a hit: at the highest dose activity, positive = re-replication, actives largely listed as activators. 350,000 compounds, 2.9% hits; further: % of control where 0% means no effect; nearly all actives have a fitted effect of over 50% in size
Starred values were filed as active, the others as inactive; i = inactive; ? = inconclusive; nt = no result given; [ ] = remark or other dose. A selection: hits, their analogues and other compounds. The true share with any hit is near 8%. The call rests on the fitted dose curve; in most records, active means well fitted curve in the direction sought with a large enough effect; inconclusive means small, poorly fitted or top-dose-only effect, or another doubt; inactive means no such curve, though single readings can be large; an effect the other way counts as inactive or inconclusive. Potency means the concentration at half of the fitted maximal effect.

SMILES	HT1080 IDH1KD tx	KB-3-1 cytotox	KB-V1 cytotox	HT1080-NT tox	SW480 rerep	MCF10A rerep
CCn1cnc2sc(C(=O)O)c(C)c2c1=O	5%	i	i	6%	-7%	-3%
O=C(Nc1cccc(Cl)c1)Nc1nnc(CC2=CCCCC2)s1	-1%	23µM*	i	-1%	-4%	?
COc1ccc(C(=O)NNC(=S)NC(=O)c2ccc(F)cc2)cc1Br	?	i	?	?	-22%	10%
CCN1CCc2c(sc(NC(=O)c3ccc(S(=O)(=O)N(C)c4ccccc4)cc3)c2C(=O)NC)C1	-24%	i	i	-21%	?	16µM*
Cc1cc(C(=O)COc2cccnc2[N+](=O)[O-])c(C)n1Cc1cccs1	-2%	?	?	?	11%	?
COC(=O)c1nn(-c2ccc(OC)cc2)c(=O)cc1O	0%	i	i	2%	9%	-1%
CC1=CC(C)(C)N2C(=O)C(=O)c3cc(OC(=O)c4ccco4)cc1c32	16µM*	?	?	2.3µM*	1.3µM*	?
CCOc1ccc(/C=C2\CCC(C3CCCC3)C2=O)cc1 (stereo unspecified)	8%	i	i	23%	-1%	4%
O=C(Nc1ccc(Cc2ccncc2)cc1)C1CCC(N2C(=O)C3C4C=CC(C5CC45)C3C2=O)CC1 (stereo unspecified)	?	?	12µM*	?	14%	?
COCCN1Cc2cccc(C(=O)NCc3ccc4c(c3)OCO4)c2C1=O	14%	i	4.1µM*	3%	4%	-6%
Cc1ccc(Cl)cc1N(CC(=O)Nc1cccc(N(C)S(C)(=O)=O)c1)S(C)(=O)=O	?	i	i	?	3%	-3%
Clc1ccccc1Cn1nnc2c(NCC3CC3)ncnc21	-4%	?	?	-2%	-1%	9%
Clc1nc(NCCc2ccccc2)c2cn[nH]c2n1	-27%	i	1.2µM*	-10%	6%	?
Cc1ccc(S(=O)(=O)NC(C(=O)OCC(=O)NC(=O)c2cccn2C)C(C)C)cc1 (stereo unspecified)	-7%	i	i	-6%	-1%	16%
Cc1nn(CC(=O)OCC(=O)Nc2cccc(S(N)(=O)=O)c2)c(C)c1[N+](=O)[O-]	9%	i	i	10%	3%	4%
COc1ccc(-c2cc(-c3ccccc3)nc(N3CCCC3)n2)cc1OC	-26%	i	8.2µM*	4%	27%	?
CCOC(=O)c1c(C)n(C)c2ccc(OC(C)C(=O)OC)cc12 (stereo unspecified)	11%	i	i	16%	-4%	-6%
Cc1ccc(NC(=O)c2ccc3c(c2)C(=O)N(c2cc(C)ccc2C)C3=O)nc1	12%	i	?	17%	-10%	-43%
O=C(C[C@@H]1C/C=C\C[C@H](Cc2ccc(F)cc2)C(=O)OCCNC1=O)N[C@H](CO)Cc1ccccc1	7%	i	?	9%	-3%	-7%
CNc1ccc(/C=C/C(=O)c2cccc3ccccc23)cc1[N+](=O)[O-]	1%	?	15µM*	15%	16µM*	?
CC(O)C(O)C(O)C(O)/C=N/NC(=O)c1ccccc1 (stereo unspecified)	11%	i	i	13%	-4%	-5%
Cc1cccc(C(=O)NCCc2nc3ccccc3n2Cc2ccc(Cl)cc2)c1	nt	?	10µM*	nt	nt	nt
O=C(NCCS(=O)(=O)N1CCN(c2ccccc2)CC1)C1CCCCC1	7%	i	i	-4%	nt	nt
O=C1CCCC2=C1C(c1ccc(Cl)cc1)C1C(=O)c3ccccc3C1=N2 (stereo unspecified)	?	i	i	?	15µM*	13µM*
Cc1ccc(Cl)cc1N1CCN(C(=O)CCS(=O)(=O)c2ccc3c(c2)oc(=O)n3C)CC1	nt	i	7.3µM*	nt	nt	nt
